Reference: publication PMC4336329 (PLoS ONE, 2015)
The campaign covered roughly 310,000 compounds. About 14,000 (4.5%) showed an effect of 50% or more. Effects have a minus sign here. The sample as a whole holds a higher share of strong results than the screen did.

The compounds below were run against human ether-à-go-go-related gene (hERG) potassium channel (human, UniProt Q12809) (assay: primary screen, population patch clamp on CHO cells stably expressing hERG; higher = less effect of the substance).
Sequence of human ether-à-go-go-related gene (hERG) potassium channel (Q12809 whole entry, looked up): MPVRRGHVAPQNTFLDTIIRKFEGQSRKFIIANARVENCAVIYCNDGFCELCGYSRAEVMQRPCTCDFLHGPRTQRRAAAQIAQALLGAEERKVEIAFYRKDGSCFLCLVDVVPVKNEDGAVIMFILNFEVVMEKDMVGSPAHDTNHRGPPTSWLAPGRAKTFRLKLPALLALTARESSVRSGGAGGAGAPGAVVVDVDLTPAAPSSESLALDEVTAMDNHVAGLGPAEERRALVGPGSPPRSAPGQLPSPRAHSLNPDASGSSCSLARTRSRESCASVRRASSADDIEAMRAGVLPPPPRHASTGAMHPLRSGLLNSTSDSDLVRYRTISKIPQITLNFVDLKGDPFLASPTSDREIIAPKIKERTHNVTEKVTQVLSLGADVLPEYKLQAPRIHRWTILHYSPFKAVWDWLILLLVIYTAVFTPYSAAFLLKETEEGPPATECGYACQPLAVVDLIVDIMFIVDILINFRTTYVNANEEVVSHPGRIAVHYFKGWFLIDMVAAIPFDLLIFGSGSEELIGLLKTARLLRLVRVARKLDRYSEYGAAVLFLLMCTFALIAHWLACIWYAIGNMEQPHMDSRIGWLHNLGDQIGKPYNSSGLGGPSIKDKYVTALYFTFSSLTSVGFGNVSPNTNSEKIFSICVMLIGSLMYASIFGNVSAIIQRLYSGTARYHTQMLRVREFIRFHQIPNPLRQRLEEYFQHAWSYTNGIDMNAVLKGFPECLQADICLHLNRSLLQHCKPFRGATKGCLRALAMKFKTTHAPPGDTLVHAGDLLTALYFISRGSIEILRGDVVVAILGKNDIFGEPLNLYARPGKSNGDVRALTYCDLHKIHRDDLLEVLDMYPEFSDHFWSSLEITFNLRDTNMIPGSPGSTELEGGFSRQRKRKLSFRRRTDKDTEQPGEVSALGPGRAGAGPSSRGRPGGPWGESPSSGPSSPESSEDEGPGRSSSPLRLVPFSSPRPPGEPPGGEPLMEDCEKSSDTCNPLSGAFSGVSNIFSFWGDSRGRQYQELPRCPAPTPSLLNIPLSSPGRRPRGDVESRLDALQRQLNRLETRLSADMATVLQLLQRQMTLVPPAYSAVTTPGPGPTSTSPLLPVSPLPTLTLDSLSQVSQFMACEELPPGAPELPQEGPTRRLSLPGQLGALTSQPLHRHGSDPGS
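Also: peak tail current of the secondary pulse compared with the same well before compound.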

SMILES | hERG current change (%, negative = inhibition) at 10uM
COc1ccc(CCN2CCCC(CN(C)Cc3cccc(OC)c3)C2)cc1 (stereo not shown) | -60.6%
O=C(NCCCn1ccnc1)c1cc(-c2ccccc2)on1 | -16.3%
Cl.O=C(NC1CCN(Cc2ccccc2)CC1)c1cc(-c2ccccn2)nc2ccccc12 | -69.4%
CCN1CCN(c2ccc(S(=O)(=O)N3CCOCC3)cc2NC(=O)/C=C/c2ccc(OC)cc2OC)CC1 | -17.2%
COc1cccc(C(=O)OCCN2CCOCC2)c1.Cl | 6.33%
Cc1cccc(C)c1NC(=S)N1CCOCC1 | 9.99%
Cc1ccc(NC(=O)CCS(=O)(=O)c2cccc3nonc23)c(Br)c1 | 6.97%
O=C(NC(=S)Nc1ccc(-c2nc3ncccc3o2)cc1)c1ccccc1F | 14.5%
C=CCOC(=O)C1=C(C)NC(SCC(=O)Nc2ccccc2)=C(C#N)C1c1ccco1 (stereo not shown) | -15.1%
COc1ccc(NC(=O)CCCc2ccc(OC)c(C)c2)cc1 | 3.93%
O=S(=O)(c1ccc(NC(=S)N2CCN(c3ccc(O)cc3)CC2)cc1)N1CCOCC1 | 2.83%
COc1ccc(CCNC(=O)c2cc3c(=O)n4cccc(C)c4nc3s2)cc1OC | 21.3%
CCOC(=O)C1(Cc2cccc(F)c2)CCN(Cc2ccon2)CC1 | 3.48%
O=C(NCCc1ccccc1)c1ccc2nc3cc(Cl)ccc3c(=O)n2c1 | 14.1%
CCC(CO)Nc1nc(CN2CCCCC2)nc2scc(-c3ccccc3)c12 (stereo not shown) | -68.2%
CC(=O)c1ccc(N2CCN(C(=O)/C=C/c3ccc(S(=O)(=O)N4CCOCC4)cc3)CC2)cc1 | -30.3%
Cc1cc(C)c2sc(N(CCN(C)C)C(=O)c3c(F)cccc3F)nc2c1.Cl | -2.23%
CCN(CC)CCCN(C(=O)c1ccc(OC)cc1)c1nc(-c2ccc(OC)cc2)cs1 | -73.7%
CCCCNC(=O)[C@H]1N2C(=O)c3c(ccc(OC)c3OC)C2SC1(C)C (stereo partly shown) | 12.8%
CC1CCN(S(=O)(=O)c2cccc(C(=O)Nc3ccccn3)c2)CC1 | -22.1%
Cc1ccc(S(=O)(=O)c2cc3c(=O)n4cccc(C)c4nc3n(C3CCCCC3)c2=N)cc1 | 15.7%
N#Cc1ccccc1NC(=O)COC(=O)CCc1ccccc1 | -14.9%
CCCN(CC(=O)Nc1cccc(Br)c1)CC(=O)Nc1ccc(F)c(F)c1F | -10.1%

SMILES | hERG current change (%, negative = inhibition) at 10uM
CN(CCCNC(=O)c1cccn2c(=O)c3ccccc3nc12)Cc1ccccc1 | -74.1%
Cc1cccn2c(=O)nc(SCC(=O)N3CCC(C)CC3)nc12 | -39.5%
CCCCOc1ccc(C(=O)NCC(=O)NC(C)CCc2ccccc2)cc1 (stereo not shown) | -4.99%
Cc1ccc(CNC(=O)CCc2c(C)nc3c(c(C)nn3-c3ccc(C)cc3)c2C)cc1 | 10.1%
Cc1cc(C)n2nc(C(=O)Nc3cccc(S(=O)(=O)N4CCCC4)c3)nc2n1 | -2.92%
Fc1ccc(CN2CCCN(Cc3nc(-c4ccc5c(c4)OCO5)no3)CC2)cc1 | -62.2%
Cc1ccc(C(=O)CSc2nnc(-c3cccnc3)n2N)cc1 | -15.2%
COC(=O)c1cccc(Nc2nc(-c3ccncc3)nc3ccccc23)c1 | 28.5%
COc1ccccc1N1CCN(C2CCCN(C(=O)c3cccc(-c4ccco4)c3)C2)CC1 (stereo not shown) | -36.1%
COc1ccc(/C=N/NC(=O)c2nnn(-c3nonc3N)c2-c2cccs2)c(OC)c1 | 13.1%
O=C(c1ccco1)N1CCN(C(=O)c2cnn(-c3ccc(Cl)cc3)c2C2CCNCC2)CC1 | 15%
CC1CCCCN1S(=O)(=O)c1ccc(NC(=O)c2cccs2)cc1 (stereo not shown) | -11.3%
CCn1nc(C(=O)N2CCc3ccccc3C2)c2ccccc2c1=O | -13.6%
Cc1ccccc1CC(=O)N(CCN(C)C)CC1CCCN(Cc2ccccc2F)C1 (stereo not shown) | 1.19%
Cc1ccc(N(C)C(=O)C2CCCN2S(=O)(=O)c2ccc3c(c2)n(C)c(=O)c(=O)n3C)cc1 (stereo not shown) | -2.28%
CCN1C(=O)C(CC(=O)Nc2ccc(F)cc2)N(CCCN2CCN(c3ccc(F)cc3)CC2)C1=S (stereo not shown) | -62.2%
C=CCC(=O)NC1CC(C)(C)Cc2c1cnn2-c1ccc(C)cc1 (stereo not shown) | -69.7%
COc1ccc(S(N)(=O)=O)cc1C(=O)NCCCN1CCN(c2cccc(Cl)c2)CC1.CS(=O)(=O)O | -23.9%
COc1ccc(NC2CCN(C3CC(=O)N(c4ccc(F)c(Cl)c4)C3=O)CC2)cc1 (stereo not shown) | -54.8%
O=c1cc(-c2ccccc2)oc2ccccc12 | -4.17%
NC(=O)NOCc1ncc(C(F)(F)F)cc1Cl | 10.4%
Cc1ccc(NC(=O)C/C(N)=N/OC(=O)Nc2ccc(C)c(Cl)c2)cc1 | 4.56%
Cc1csc(-c2coc3cc(O)cc(C)c3c2=O)n1 | 2.27%
